# Test results from the supplement of paper PMC3334620.
# Whole data set: some 33,000 sequences, median “E-score (-0.5 to 0.5)” near -0.056, cut for the highest 2% near 0.38. This is one part of a sample in which the highest values are shown more often than they occur.
# Biological target: Stb4 (UniProt P50104)
# Assay: PBM E-score (8-mer binding enrichment) (E-score (-0.5 to 0.5)); higher = stronger / more preferred TF binding
# Conditions: protein concentration: 200 nM; construct: GST-DNA-binding domain
# Method: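 Universal 'all 10-mer' protein binding microarrays (Agilent AMADID 015681) probed with GST-tagged S. cerevisiae TFs (full-length or DBD) made by in vitro transcription/translation (PURExpress), about 100-200 nM. Bound TF was detected with fluorescent anti-GST. Each ungapped 8-mer (which stands for itself and its reverse complement) is scored by the PBM enrichment score (E-score), a modified Wilcoxon-Mann-Whitney statistic from -0.5 to +0.5, computed with the Universal PBM Analysis Suite. Scale: above 0.35 generally sequence-specific binding.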
# Sequence of UniProt P50104 (P50104 whole entry): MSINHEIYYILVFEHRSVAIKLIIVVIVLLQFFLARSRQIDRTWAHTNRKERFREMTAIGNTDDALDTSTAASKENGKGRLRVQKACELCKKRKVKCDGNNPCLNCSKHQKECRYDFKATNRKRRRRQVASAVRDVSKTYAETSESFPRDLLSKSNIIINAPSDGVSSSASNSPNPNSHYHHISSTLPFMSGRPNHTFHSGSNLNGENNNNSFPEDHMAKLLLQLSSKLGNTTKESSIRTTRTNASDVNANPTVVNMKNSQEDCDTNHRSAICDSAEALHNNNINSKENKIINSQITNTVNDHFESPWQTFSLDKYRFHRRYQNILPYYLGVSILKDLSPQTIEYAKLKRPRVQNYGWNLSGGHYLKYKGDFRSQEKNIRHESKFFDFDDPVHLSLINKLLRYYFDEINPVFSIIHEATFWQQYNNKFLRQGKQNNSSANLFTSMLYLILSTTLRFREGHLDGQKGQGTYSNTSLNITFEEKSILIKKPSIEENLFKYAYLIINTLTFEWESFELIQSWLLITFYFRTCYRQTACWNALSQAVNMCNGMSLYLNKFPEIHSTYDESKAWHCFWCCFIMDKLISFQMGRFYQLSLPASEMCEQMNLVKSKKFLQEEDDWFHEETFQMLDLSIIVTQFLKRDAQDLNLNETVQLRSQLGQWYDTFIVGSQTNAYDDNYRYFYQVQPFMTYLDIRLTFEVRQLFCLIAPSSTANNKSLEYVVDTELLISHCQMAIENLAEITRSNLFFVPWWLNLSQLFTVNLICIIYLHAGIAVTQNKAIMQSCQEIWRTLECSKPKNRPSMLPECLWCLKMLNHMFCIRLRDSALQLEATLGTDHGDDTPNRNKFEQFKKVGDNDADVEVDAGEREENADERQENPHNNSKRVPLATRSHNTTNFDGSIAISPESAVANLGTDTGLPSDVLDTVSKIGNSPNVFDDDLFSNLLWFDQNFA
row,Sequence,PBM E-score
1,CCCGTCGG,0.386
2,TCGAGGCA,-0.187
3,ATTACCCC,0.133
4,CATCCGTA,0.329
5,CTGAAATC,-0.0865
6,ACTTCGCG,0.116
7,CCTCTTAA,-0.0505
8,ACGCTCCA,-0.0409
9,GGCCTAAA,-0.102
10,CCGAGGGC,0.431
11,ACGAAATC,-0.0845
12,GAAGCCGA,0.401
13,AAACAGTT,-0.0803
14,CCCGAAGG,0.394
15,CTCGGCTC,0.422
16,ACGCTCGC,-0.227
17,CATCACCC,0.123
18,AGTTTAGG,-0.238
19,AATGTTTG,-0.0254
20,ATACCGAA,0.392
21,CAGAGGGC,-0.151
22,ATCCCGGC,0.323
23,GTGGGAAC,-0.102
24,GACGGAAA,0.36
25,ACTTCCGA,0.479

row,Sequence,PBM E-score
1,GTATCCGA,0.487
2,TATTTTGA,-0.151
3,ACAGATCG,-0.0736
4,ATCCGAGA,0.471
5,AACCGATC,0.253
6,CACGGAAC,0.352
7,CGACTCAC,0.0516
8,CACATCCC,0.187
9,CGGATAGC,0.394
10,GTCTAGTA,-0.11
11,GTACGCCA,-0.109
12,AACCGAGA,0.407
13,GTTTGCAA,-0.113
14,ACAAGGCT,-0.138
15,GGAGAGAA,0.0164
16,GACCCGAA,0.428
17,CACTGGTA,-0.276
18,CGTTAGCA,-0.0245
19,CAGAGAAA,-0.173
20,GACCGGAA,0.316
21,CCTCGGAG,0.408
22,GTTGCCCA,-0.0723
23,CCTGAACC,-0.232
24,CCCTTCGG,0.401
25,GCGCATTA,0.00939

row,Sequence,PBM E-score
1,CCGATATC,0.297
2,GTTCGGCA,0.418
3,CCGGAACG,0.424
4,AACCGAAT,0.325
5,ATCAACAC,-0.101
6,TGCCACCA,-0.374
7,AGCCAGAT,0.0138
8,CCAGACTC,-0.0717
9,ATATTCCA,0.0331
10,CTATCGTA,-0.199
11,CCGAGTCC,0.403
12,ATTGGATC,-0.0271
13,CCGGGTAG,0.355
14,CCCGAGAC,0.412
15,ATCGGTAC,0.329
16,CCGAACAA,0.425
17,GGACATAC,0.0378
18,CAAAATTC,0.165
19,CTCGGCCA,0.251
20,CCGAACAC,0.372
21,CTATCCGA,0.469
22,GAAGTGTA,-0.107
23,AAGACTCC,-0.0274
24,AACTTCGT,-0.177
25,ACTTCCGC,0.379

row,Sequence,PBM E-score
1,ACATATAA,-0.0928
2,CATCCAGG,-0.178
3,CACTTGGA,-0.087
4,CATCGGCA,0.376
5,CTTCCGAA,0.479
6,GTTGGAAA,0.0285
7,CGCCGAAA,0.34
8,GCGGCTAA,0.287
9,AGTCTCGG,0.39
10,CCGGATGC,0.396
11,CGATGATA,0.122
12,CGTCGGAG,0.275
13,AGTCGGGA,0.362
14,CACCATGG,-0.29
15,CGTTCCAA,-0.0817
16,ACGGAACA,0.326
17,TATAGCCA,-0.113
18,TGTCGTAA,-0.215
19,CCGGCCCA,0.17
20,AAAGCAAG,0.149
21,ACTGAAAT,-0.18
22,CCGGATAG,0.424
23,AGGAACCG,0.263
24,ACTCATCT,-0.224
25,CCCTGACC,0.0155

row,Sequence,PBM E-score
1,CGCCGGAC,0.146
2,ACACGAAG,0.00748
3,AGCCGATC,0.313
4,GCCGGAGC,0.283
5,ATCCACGG,0.109
6,CGTGCTTA,-0.0565
7,ATGCAGAG,-0.146
8,ACATCCAG,-0.261
9,TAGCCGGA,0.384
10,CGGAACGC,0.407
11,ACCCGCTA,0.151
12,AGGCAGAC,-0.1
13,AGCCGACT,0.261
14,ATGCGGAA,0.332
15,ATCTTCGC,0.016
16,ACCGGAAG,0.388
17,AATCCGAT,0.368
18,GAGCCGCA,0.0237
19,CGGGAAGA,0.401
20,CGCGAGGC,0.0155
21,CGCTCGTC,-0.19
22,ACTCCAGC,-0.253
23,GCCCGGAA,0.423
24,CTAGTCCA,-0.153
25,ATCGGAAC,0.428

row,Sequence,PBM E-score
1,GACGAGAA,-0.169
2,GGTGCCTA,-0.0355
3,ATGCGAGA,-0.117
4,ACGAACAG,-0.15
5,ACTATCCT,-0.0638
6,AGGTTGCG,-0.269
7,GTATCCCA,-0.0937
8,CCCTTCGA,-0.0805
9,ATTCCGGC,0.354
10,CTCCGAGA,0.409
11,CCACAGAA,-0.0915
12,AGAATAAA,-0.194
13,ATCCCGAG,0.439
14,CAGGTGGA,-0.236
15,CGACCCTA,0.0884
16,CGTAAACA,0.055
17,ATATTGGA,-0.0099
18,GGATCGGA,0.402
19,CCCTTGAG,-0.134
20,GCGCCGCA,0.0423
21,CCCGTCGC,-0.00272
22,GGCGTCAC,-0.0997
23,TACTCGCA,-0.0584
24,AACATTCA,-0.00804
25,CGGAAAAC,0.37

row,Sequence,PBM E-score
1,AAGAAACG,-0.084
2,AGCGACCC,0.0831
3,ATACCTCC,-0.0529
4,CTAGGCAG,-0.169
5,CGAACGGA,0.327
6,AATGAGGC,-0.312
7,AAATCCGT,0.186
8,ATGGCAGC,-0.171
9,CGGTCTGC,-0.0321
10,GGGAGACA,0.146
11,AGCTCGGG,0.443
12,TCGCGTAA,0.0292
13,CCGAGTAA,0.345
14,AGCCGGAC,0.239
15,GGGTCGAC,0.0843
16,CGGATCCG,0.462
17,CCAGCCCC,-0.0533
18,GCATCTCA,-0.222
19,AGGATACG,-0.23
20,CCCGAACA,0.393
21,CCCGGAAG,0.417
22,CAGAGGCG,-0.0504
